In PubChem BioAssay (Tox21):
Inconclusive results are not listed. Unmarked numbers belong to inactive results. The source made the active and inactive calls. The call rests on the fitted dose curve; in most records, active means well fitted inhibition curve with a large enough effect in the repeat runs; inconclusive means weak or mixed curves; inactive means flat fitted curve, though single readings scatter.
On the % scale 0 is the no-effect control and ±100 the full control effect.

What follows are compounds tested against Luciferin 4-monooxygenase (Photinus pyralis) (UniProt P08659) (assay: qHTS assay to identify small molecule inhibitors of firefly luciferase (AID 1224835; further: nearly all actives have a fitted effect of over 25% in size)). Details: purified P. pyralis luciferase, luminescence inhibition; series mostly up to 115 µM; activity change, negative = inhibition: at the top concentration.
Chain of Luciferin 4-monooxygenase (Photinus pyralis) (P08659 whole entry, looked up): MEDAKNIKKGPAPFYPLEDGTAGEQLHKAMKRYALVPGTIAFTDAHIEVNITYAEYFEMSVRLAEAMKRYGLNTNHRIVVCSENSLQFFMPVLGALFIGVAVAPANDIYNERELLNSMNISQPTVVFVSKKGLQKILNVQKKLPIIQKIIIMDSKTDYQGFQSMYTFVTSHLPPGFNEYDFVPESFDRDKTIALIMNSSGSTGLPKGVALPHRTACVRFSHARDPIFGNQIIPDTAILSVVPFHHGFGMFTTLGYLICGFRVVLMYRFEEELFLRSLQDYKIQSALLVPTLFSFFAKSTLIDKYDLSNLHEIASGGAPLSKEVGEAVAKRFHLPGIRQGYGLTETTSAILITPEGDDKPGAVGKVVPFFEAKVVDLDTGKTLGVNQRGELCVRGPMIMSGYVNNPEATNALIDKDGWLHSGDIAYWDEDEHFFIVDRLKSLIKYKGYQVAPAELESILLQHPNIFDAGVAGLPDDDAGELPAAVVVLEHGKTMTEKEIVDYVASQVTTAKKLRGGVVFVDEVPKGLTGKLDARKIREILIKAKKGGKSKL
Excerpt: U.S. Tox21 Program National Center for Advancing Translational Sciences [NCATS] NIH Chemical Genomics Center [NCGC] U.S. Environmental Protection Agency [EPA] National Institutes of Environmental Health Sciences [NIEHS] National Toxicology Program [NTP] U.S. Food and Drug Administration [FDA] Tox21 Assay Overview: Firefly (Photinus pyralis) luciferase is one of the most commonly used transcriptional reporters. Firefly luciferase reporter-gene assays are generally considered one of the most sensitive assay types (Wood, 1995; Wood, 1998). However, it was initially observed, in 1991, by Thompson et al., that compounds that resemble the substrates of firefly luciferase (FLuc) can act as competitive inhibitors of the enzyme, and that these compounds, upon interaction with luciferase in the cell, can actually stabilize the protein and increase its half-life. Previous profiling work by other groups to determine the prevalence of compounds that affect FLuc enzymatic activity (PubChem AID 411) identified that ~3% of the MLSMR library (then at ~72K) inhibited FLuc. […] Thus the Tox21 10K library is profiled for activity against FLuc using a biochemical assay of purified FLuc and KM concentrations of FLuc substrates (D-luciferin and ATP).
These assay plates were then treated with 23nL of compound or DMSO using a Kalypsys pin tool, which allows for delivery of a 6-point interplate titration of each compound to the assay plate (quantitative HTS.) 1 uL of firefly luciferase mix (containing 50 mM Tris acetate, pH 7.6, 0.04 uM P. pyralis luciferase, 0.01% Tween, 0.05% BSA and dH2O) was then delivered by FRD to each well. Luciferase activity was then measured using a ViewLux CCD imager.
For COc1ccc(-c2nc3ccc(C4=NNC(=O)CC4C)cc3[nH]2)cc1 (stereo not given), the Potency was 8.71 µM (active).
In the case of CCCC(=O)Nc1ccc(O)c(C(C)=O)c1, the “activity change, negative = inhibition” value is reported as 1.46% [at 52.9 µM].
With Cc1ccc(C(C)OC(=O)C2(C)CCC(C(=O)O)C2(C)C)cc1 (stereo not given) the “activity change, negative = inhibition” value was -7.52% [at 52.9 µM].
With COc1ccc(C(=O)c2ccc(OC)cc2O)c(O)c1 the Potency was 28.5 µM (active).
With Cc1cc(C(=O)O)ccc1[N+](=O)[O-] the “activity change, negative = inhibition” value was -11.4%.
C/C(=C(\CCOP(=O)(O)O)SC(=O)c1ccccc1)N(C=O)Cc1cnc(C)nc1N was tested, and the activity change, negative = inhibition was 0.277% [at 10.5 µM].
In the case of COc1ccc(C(=O)Nc2nc3ccccc3c(NCc3ccccc3)c2C#N)cc1, the “activity change, negative = inhibition” value is reported as 0.307%.
CC(=O)c1cccc([N+](=O)[O-])c1 was tested, and the “activity change, negative = inhibition” value was 1.91%.
CCC(CC)Nc1ccc(C)c(C)c1 was tested, and the “activity change, negative = inhibition” value was -6.19%.
For COC(C)OC, the “activity change, negative = inhibition” value was 0.0791%.
OCCN1CCN(CCCN2c3ccccc3C=Cc3ccccc32)CC1 was tested, and the “activity change, negative = inhibition” value was -0.159% [at 52.9 µM].
NS(=O)(=O)c1ccc(N2CCCCS2(=O)=O)cc1 was tested, and the “activity change, negative = inhibition” value was -0.468% [at 52.9 µM].
CCCCCCCCCCCCCCCCCCOS(=O)(=O)O was tested, and the “activity change, negative = inhibition” value was -0.0153%.
CCN(CC)CCNc1ccc(CNC=O)c2sc3ccc(OC)cc3c(=O)c12 was tested, and the “activity change, negative = inhibition” value was 0.583%.
For O=C(OCCc1ccccc1)c1ccccc1, the Potency was 1 µM (active).
In the case of COc1ccc(S(=O)(=O)N2C(=O)[C@@](c3ccccc3OC)(N3C[C@H](O)C[C@H]3C(=O)N(C)C)c3cc(Cl)ccc32)c(OC)c1, the “activity change, negative = inhibition” value is reported as 6.77%.
For CN1Cc2cc(C(=O)N3CCC(C4CCNCC4)CC3)ccc2NC(CC(=O)O)C1=O (stereo not given), the “activity change, negative = inhibition” value was -0.746% [at 52.9 µM].
In the case of O=P(O)(OCc1ccccc1)OCc1ccccc1, the “activity change, negative = inhibition” value is reported as -0.101%.
In the case of CN(C)CCOC(c1ccccc1)c1ccc(Br)cc1 (stereo not given), the “activity change, negative = inhibition” value is reported as 8.06% [at 52.9 µM].
With NCc1ccccc1Sc1ccccc1CO the “activity change, negative = inhibition” value was 1.64% [at 52.9 µM].
With O=C(Nc1ccc(S(=O)(=O)N2CCOCC2)cc1)c1cc(Cl)ccc1NS(=O)(=O)c1ccc(Cl)s1 the “activity change, negative = inhibition” value was -0.438% [at 52.9 µM].
In the case of CCCCC1=NC2(CCCC2)C(=O)N1Cc1ccc(-c2ccccc2-c2nn[nH]n2)cc1, the “activity change, negative = inhibition” value is reported as 0.33% [at 52.9 µM].
CCCCC was tested, and the “activity change, negative = inhibition” value was -5.81%.
For COc1cc2c(cc1OC)C(C(C(=O)N(CCc1ccc(OC)c(OC)c1OC)CCc1ccc(OC)c(OC)c1OC)c1ccccc1)=NCC2 (stereo not given), the “activity change, negative = inhibition” value was 1.45% [at 52.9 µM].
In the case of O=C(O)c1nc(Cl)c(Cl)c(Cl)c1Cl, the “activity change, negative = inhibition” value is reported as -2.74%.
For CC(=O)NO, the “activity change, negative = inhibition” value was 10.2% [at 52.9 µM].
Nc1ccc([N+](=O)[O-])c(C(F)(F)F)c1 was tested, and the “activity change, negative = inhibition” value was -3.1% [at 52.9 µM].
CCOC(=O)c1cccnc1 was tested, and the “activity change, negative = inhibition” value was 3.96% [at 52.9 µM].
CCCCC/C=C\C/C=C\CCCCCCCC(=O)NC(C)c1ccccc1 (stereo not given) was tested, and the “activity change, negative = inhibition” value was 0.928% [at 52.9 µM].
C=C(C)C(=O)OCCOCC was tested, and the “activity change, negative = inhibition” value was -0.201%.
For NCC(=O)CCC(=O)O, the “activity change, negative = inhibition” value was 5.25% [at 52.9 µM].
Clc1ccc(Cn2c(CN3CCCC3)nc3ccccc32)cc1 was tested, and the “activity change, negative = inhibition” value was 5.95% [at 52.9 µM].
With COC(=O)c1ccc(I)cc1S(=O)(=O)NC(=O)Nc1nc(C)nc(OC)n1 the “activity change, negative = inhibition” value was 0.0312%.
CC1(c2ccccc2)OC(C(=O)O)=CC1=O (stereo not given) was tested, and the “activity change, negative = inhibition” value was 0.022% [at 52.9 µM].
For NC(=O)C(c1ccccc1)(c1ccccc1)[C@@H]1CCN(CCc2ccc3c(c2)CCO3)C1, the “activity change, negative = inhibition” value was -3.13% [at 52.9 µM].
CCCOC(C(=O)OC1CCN(C)CC1)(c1ccccc1)c1ccccc1 was tested, and the “activity change, negative = inhibition” value was 3.02% [at 52.9 µM].
With COc1cc2nc(N(C)CCCNC(=O)C3CCCO3)nc(N)c2cc1OC (stereo not given) the “activity change, negative = inhibition” value was 4.87% [at 52.9 µM].
In the case of C#CCN(C)CCCOc1ccc(Cl)cc1Cl, the Potency is reported as 15.5 µM (active).
OC[C@H]1O[C@@H](OCCc2ccc(O)cc2)[C@H](O)[C@@H](O)[C@@H]1O was tested, and the “activity change, negative = inhibition” value was -1.96% [at 52.9 µM].
With CC1CCC(=O)C1=O (stereo not given) the “activity change, negative = inhibition” value was 1.87%.
